hgDAF12 agonist = agonists of H. glycines DAF-12 nuclear receptor; HEK293 GAL4-hgDAF12 UAS-luciferase reporter, agonist luminescence; normalized to butyrate control; activation, % at 6.8 µM; 370,000 compounds, 1.8% hits; AID 687014;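 active = activation above a cutoff set at the mean of all screened compounds plus 3 SD, cut at about 10% in these data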
ssDAF12 agonist = S. stercoralis DAF-12 activation, primary screen; HEK293 ssDAF-12/GRIP1 lit1-tk-luc reporter, luminescence; % of 3 µM dafachronic acid response; activation, % at 6.8 µM; 370,000 compounds, 1% hits;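 active = activation above the mean over all tested compounds plus 3 SD, cut at about 0.9% in these data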
hcDAF-12 act = activates DAF-12 receptor from parasite H. contortus; 370,000 compounds, 1.4% hits; activation, % at 6.8 µM; AID 652067; HEK293 hcDAF-12 lit1-tk-luc reporter, luminescence; 0% DMSO, 100% Δ7-dafachronic acid;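 active = activation above the mean of all tested compounds plus 3 SD, cut at about 5.5% in these data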
DAX1 inh-1 = NR0B1 (DAX1) inhibition; AID 504766; 340,000 compounds, 0.99% hits; inhibition, % at 6.75 µM; HEK293 Gal4-DAX1 luciferase reporter, luminescence;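 active = inhibition above the mean over all tested compounds plus 3 SD, cut at about 4.2% in these data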;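 also: inhibition shows as a rise in luminescence from relieved DAX1 repression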
DAX1 inh-2 = inhibitors of DAX1 repression of SF-1 activated StAR promoter | HEK293T StAR-luciferase reporter, SF-1/DAX-1 repression relief | inhibition, % at 6.8 µM | 370,000 compounds, 1.1% hits | AID 652010;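 active = inhibition above the mean over all tested compounds plus 3 SD, cut at about 3.6% in these data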;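 also: higher inhibition means more luminescence from relief of DAX-1 repression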
Rev-erbA mod = Rev-erb alpha (human) modulation | Rev-erbα–FITC-DNA binding, fluorescence polarization, 90 min | activity, % at 10 µM | 370,000 compounds, 0.79% hits | AID 1259318 | P20393;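 active = activity above about 14%, limit read from the data; passing the limit was not always enough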
Target sequence (P20393 whole entry, looked up): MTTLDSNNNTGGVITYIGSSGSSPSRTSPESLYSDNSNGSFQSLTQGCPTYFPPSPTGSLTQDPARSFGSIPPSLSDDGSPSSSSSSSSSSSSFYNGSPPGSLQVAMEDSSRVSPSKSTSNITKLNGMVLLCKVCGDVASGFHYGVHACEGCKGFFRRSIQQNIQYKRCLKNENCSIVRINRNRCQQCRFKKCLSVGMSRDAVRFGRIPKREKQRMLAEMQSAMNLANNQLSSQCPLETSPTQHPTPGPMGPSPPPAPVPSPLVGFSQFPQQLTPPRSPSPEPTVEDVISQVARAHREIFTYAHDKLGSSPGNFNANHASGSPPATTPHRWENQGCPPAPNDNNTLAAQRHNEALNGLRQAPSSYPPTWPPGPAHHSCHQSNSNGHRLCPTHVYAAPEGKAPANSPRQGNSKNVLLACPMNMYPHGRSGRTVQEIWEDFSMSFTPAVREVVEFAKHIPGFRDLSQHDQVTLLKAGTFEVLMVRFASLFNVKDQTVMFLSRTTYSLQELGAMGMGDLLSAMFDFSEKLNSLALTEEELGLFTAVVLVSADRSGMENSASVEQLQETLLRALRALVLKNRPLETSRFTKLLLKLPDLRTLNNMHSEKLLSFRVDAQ
Numbers stand for hits; 0 = inactive; - = no result shown. Compounds with a hit are over-represented: about 4.8% of the library has one in this group of screens.

SMILES	hgDAF12 agonist	ssDAF12 agonist	hcDAF-12 act	DAX1 inh-1	DAX1 inh-2	Rev-erbA mod
Cc1cccc(C2Nc3cccc4cccc(c34)N2)c1	0	1.2	5.7	0	0	0
O=C(Nc1ccc2[nH]ccc2c1)c1cc(-c2ccc(Cl)cc2)nc2ccccc12	0	0	6.2	-	0	0
Oc1[nH]c2ccccc2c1N=Nc1ccc(F)cc1	12	0	0	0	0	0
O=c1cc(-c2ccccc2F)oc2ccccc12	11	0	0	0	0	0
Cc1nn(-c2ccccc2)c2sc(C(=O)N3CCN(C(c4ccccc4)c4ccc(Cl)cc4)CC3)cc12 (stereo not given)	0	0	0	-	0	0
CC1CCCC(NC(=O)CNC(=O)c2cccs2)C1C (stereo not given)	0	0	0	5.2	0	0
COC(=O)[C@]12C[C@H](CC(=O)N3CCN(C(=O)c4ccco4)CC3)C(=O)N(Cc3ccccc3)C1=C[C@H](C1CCCC1)O[C@@H]2C	0	0	0	-	0	0
COc1ccc(/C=C2/C(=O)N(c3nc4ccccc4s3)N=C2CSc2ccc(Cl)cc2)cc1	0	0	5.6	0	0	0
COc1ccc(CCNC(=O)COC(=O)c2cc3ccccc3oc2=O)cc1OC	0	1.4	0	0	0	0
COc1ccccc1N1CCN(CCOc2c(OC)cccc2OC)CC1	0	0	0	4.6	0	0
CCOC(=O)Cc1nc(N2CCN(C(=O)C3CCCO3)CC2)c2c(C)c(C(=O)OCC)sc2n1 (stereo not given)	0	0	0	-	0	0
O=C(N/N=C/c1cc([N+](=O)[O-])ccc1O)C12CC3CC(CC(C3)C1)C2	0	0	0	4.2	0	0
O=C(COc1ccccc1F)NNC(=O)c1ccc2c(=O)n3c(nc2c1)CCC3	0	0	0	0	0	0
CCCN(CCC)CCN1CCN(C(=O)[C@H](CCc2ccccc2)NC(=O)[C@H]2O[C@@H](n3cnc4c(N)ncnc43)[C@H](O)[C@@H]2O)CC1	0	0	0	-	0	0
CCOC(=O)C(C)n1nc(/C=C/c2ccc(OC)cc2)ccc1=O (stereo not given)	0	0	0	0	0	0
Cc1ccccc1NC(=O)COC(=O)c1ccccc1SCC(=O)N1CCCC1	0	0	0	4.3	0	0
O=C(NNc1nc2ccccc2s1)Nc1ccc(F)cc1	0	0	0	6.0	0	0
Cn1cccc1C(=O)OCc1cc(-c2ccco2)on1	0	0	0	0	4.3	0
CC(C)[C@H](NC(=O)[C@@H]1Cc2c([nH]c3ccccc23)C2c3ccccc3C(=O)N21)C(=O)N1CCC[C@@H]1C(=O)O (stereo not given in full)	0	0	5.7	0	0	0
O=C(NC(=S)Nc1cccnc1)c1cc2ccccc2o1	11	0	0	0	0	0
CN1CCc2c(sc(/N=C/c3cc(Cl)ccc3O)c2C#N)C1	0	0	0	6.8	0	0
COCCCN1C(=O)[C@H](CC(=O)N2CCN(C(=O)C3CC3)CC2)[C@]2(C(=O)OC)CCCCC=C12	0	0	0	-	0	0
CCCOc1ccc(-c2c(C(=O)N/N=C/c3ccccc3)nnn2-c2nonc2N)cc1	0	2.4	0	0	0	0
C[C@H]1CC2C([C@@H](O)C[C@@]3(C)C2CC[C@]3(O)C(=O)CO)[C@@]2(C)C=CC(=O)C=C12 (stereo not given in full)	-	-	-	-	-	0
O=C(COC(=O)/C=C/c1cccc(F)c1)Nc1ncccn1	0	0	0	0	0	0
SMILES	hgDAF12 agonist	ssDAF12 agonist	hcDAF-12 act	DAX1 inh-1	DAX1 inh-2	Rev-erbA mod
Cc1ccc(NC(=O)CC(NC(=O)c2ccccc2Cl)c2ccccc2)nc1 (stereo not given)	0	0	0	0	0	0
CCOC(=O)/C(C#N)=C/Nc1ccccc1OC(F)(F)F	0	1.5	0	-	0	0
CC(=O)C(Sc1nn(C)c(=S)s1)C(=O)Nc1ccccc1 (stereo not given)	0	1.0	0	0	0	0
CCOC(=O)C1=CCC(c2ccccc2)N(S(C)(=O)=O)C1 (stereo not given)	0	0	0	-	0	0
COc1cc2c(c(OC)c1OC)-c1ccc(SC)c(=O)cc1C(NC(=O)c1ccccc1)CC2 (stereo not given)	0	0	0	0	3.7	0
O=C(CNC(=O)c1ccccc1Cl)N/N=C/c1ccc2c(c1)OCO2	0	0	0	0	0	0
O=C(Nc1ccc(F)c(C(F)(F)F)c1)Nc1nnc(-c2ccncc2)s1	0	0	0	-	-	0
COc1cccc(NC(=O)c2cnc(SC)nc2)c1	0	1.3	0	0	0	0
O=C(O)CSCC(=O)Nc1ccccc1	0	0	0	0	0	0
CCC[C@H]1[C@@H](N(C)CC2CCCCC2)CC[C@@]23CCCN2C(=O)CCC[C@@H]13	0	0	0	-	-	0
Nc1ccc(C(=O)OCc2nc3ccccc3s2)cc1	0	0	0	0	0	0
Cc1cc(NC(=O)CSc2n[nH]c(N)n2)no1	0	0	0	0	4.3	0
Cc1c(-c2nc(-c3ccc(C(C)(C)C)cc3)no2)n(C)oc1=O	12	2.1	5.7	0	0	0
